# Laboratory results published in PubChem BioAssay (NCATS).
# “And” between values parts separate entries of the source, which are not always exact repeats. Equal entries are not always repeated. Inconclusive results are not listed. Entries that show only a call come without a potency. Unmarked numbers belong to inactive results. The source made the active and inactive calls. The call rests on the fitted dose curve; in most records, active means well fitted curve in the direction sought with a large enough effect; inconclusive means small, poorly fitted or top-dose-only effect, or another doubt; inactive means no such curve, though single readings can be large; an effect the other way counts as inactive or inconclusive.
# Assays:
# [1] = biological target: Cellular tumor antigen p53 (Homo sapiens) (UniProt P04637); test: Primary qHTS for small molecule compounds that upregulate eGFP-tagged delta133p53alpha (in N-terminal) cells. (AID 2060322); details: NCI-H358 eGFP-delta133p53alpha fluorescence, 24 h; activation: active compounds read high; further: nearly all actives have a fitted effect of over 75% in size; further: potency means the concentration at half of the fitted maximal effect; on activation: series mostly up to about 56 µM
# Outline: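 NCI-H358 cells pre-induced 24 h with 10 ng/ml doxycycline to express N-terminal eGFP-delta133p53alpha, then dosed 24 h at 37C without doxycycline; fixed, Hoechst-stained, GFP intensity by laser scanning cytometry, normalized to DMSO (0%) and 57.5 uM 5-azacytidine (100%).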
# [2] = biological target: Aldehyde dehydrogenase, mitochondrial (Homo sapiens) (UniProt P05091); test: qHTS for Inhibitors of the Aldehyde Dehydrogenase Family (ALDH2) Primary screen (AID 2061308); further: nearly all actives have a fitted effect of over 55% in size
# [3] = biological target: Retinaldehyde dehydrogenase 3 (Homo sapiens) (UniProt P47895); test: qHTS for Inhibitors of the Aldehyde Dehydrogenase Family (ALDH1A3) Primary screen (AID 2061315)
# [4] = BET inhibitor-based combinations targeting novel dependencies in MECOM-rearranged (r) AML: SET-2 cell line (AID 2202231); details: SET-2 AML cells viability, CellTiter-Glo luminescence, 48 h; viability: active compounds read low, concentration not given here; further: nearly all actives have a fitted effect of over 35% in size; further: potency means the concentration at half of the fitted maximal effect
# Outline: (§1)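 A 48 hr incubation preceded viability reading by CellTiter-Glo, with 15 min room-temperature development. Dose series had 11 points; normalization used DMSO and empty wells; AUC was computed and mean-centered per line as Z-AUC.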
# [5] = BET inhibitor-based combinations targeting novel dependencies in MECOM-rearranged (r) AML: OCI-AML3 cell line (AID 2202232); details: Potency: OCI-AML3 viability; further: nearly all actives have a fitted effect of over 35% in size; further: potency means the concentration at half of the fitted maximal effect
# Outline: as §1
# [6] = BET inhibitor-based combinations targeting novel dependencies in MECOM-rearranged (r) AML: HNT-34 cell line (AID 2202234); further: nearly all actives have a fitted effect of over 35% in size; further: potency means the concentration at half of the fitted maximal effect
# Outline: (§2)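 Each compound is tested in an 11-point concentration series against 500 seeded cells/well for 48 hr. The luminescent viability signal is normalized to DMSO and blank wells, then reduced to AUC and a cell-line-centred Z-AUC.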
# [7] = BET inhibitor-based combinations targeting novel dependencies in MECOM-rearranged (r) AML: UCSD-AML1 cell line (AID 2202235); further: nearly all actives have a fitted effect of over 40% in size; further: potency means the concentration at half of the fitted maximal effect
# Outline: as §2
# [8] = BET inhibitor-based combinations targeting novel dependencies in MECOM-rearranged (r) AML: AML-194 cell line (AID 2202237; further: nearly all actives have a fitted effect of over 40% in size; further: potency means the concentration at half of the fitted maximal effect)
# Outline: as §1
# [9] = BET inhibitor-based combinations targeting novel dependencies in MECOM-rearranged (r) AML: AML-191 cell line (AID 2202236; further: nearly all actives have a fitted effect of over 35% in size; further: potency means the concentration at half of the fitted maximal effect)
# Outline: as §1
# [10] = BET inhibitor-based combinations targeting novel dependencies in MECOM-rearranged (r) AML: MV-4-11 cell line (AID 2202233); further: potency means the concentration at half of the fitted maximal effect; nearly all actives have a fitted effect of over 45% in size
# Outline: as §2
# Chain of Cellular tumor antigen p53 (Homo sapiens) (P04637 whole entry, looked up): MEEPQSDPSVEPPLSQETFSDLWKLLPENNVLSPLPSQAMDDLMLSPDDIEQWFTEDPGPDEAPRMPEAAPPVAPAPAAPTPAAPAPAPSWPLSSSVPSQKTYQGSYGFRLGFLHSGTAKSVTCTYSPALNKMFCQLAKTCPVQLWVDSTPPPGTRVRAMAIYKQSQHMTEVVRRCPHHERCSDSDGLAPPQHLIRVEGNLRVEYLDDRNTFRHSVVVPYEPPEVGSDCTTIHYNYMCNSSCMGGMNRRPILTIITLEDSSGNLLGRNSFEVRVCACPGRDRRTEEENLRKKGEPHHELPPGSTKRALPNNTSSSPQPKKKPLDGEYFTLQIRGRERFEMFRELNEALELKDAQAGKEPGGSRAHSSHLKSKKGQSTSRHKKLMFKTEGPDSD
Compound,activation [1],Potency [2],Potency [3],viability [4] [%],Potency [5],Potency [6],Potency [7],Potency [8],Potency [1],Potency [4],Potency [9],Potency [10]
C[C@@H]1CN(Cc2ccc(F)cc2)[C@@H](C)CN1C(=O)c1cc2c(C(=O)C(=O)N(C)C)cn(C)c2cc1Cl,10.3% and -3.57%,inactive,inactive,94.6,inactive,inactive,inactive,inactive,–,–,–,–
CCOc1cc(C(=O)N2CCC(N3CCN(C)CC3)CC2)ccc1Nc1ncc2c(n1)N(C1CCCC1)c1ccccc1C(=O)N2C,–,inactive,inactive,–,3.32 µM (active),13.2 µM (active),5.25 µM (active),8.33 µM (active),30.1 µM (active),14.8 µM (active),11.8 µM (active),–
COc1ccc(CCN2CCN(CCCc3ccccc3)CC2)cc1OC,20.6% and -1.43%,inactive,inactive,–,inactive,inactive,inactive,inactive,–,18.6 µM (active),inactive,–
O=C(NC1CCOCC1)c1ccc(-c2cc(-c3cn[nH]c3-c3ccccn3)ccn2)cc1,37.2% and 4.46%,inactive,inactive,101,inactive,–,inactive,inactive,–,–,inactive,–
CN1C(=O)N[C@@H](Cc2c[nH]c3c(Cl)cccc23)C1=O,-25.9%,inactive,inactive,110,inactive,inactive,–,inactive,–,–,inactive,–
CCNC(=O)[C@H]1O[C@@H](n2cnc3c(N)nc(NCCc4ccc(CCC(=O)O)cc4)nc32)[C@H](O)[C@@H]1O,-4.46%,inactive,inactive,115,inactive,inactive,inactive,inactive,–,–,inactive,–
C[C@@H](NCCCc1cccc(C(F)(F)F)c1)c1cccc2ccccc12,1.97%,inactive,inactive,–,16.6 µM (active),26.3 µM (active),–,26.3 µM (active),–,23.5 µM (active),23.5 µM (active),–
Cc1ccc(C(N)=O)cc1Nc1nccc(-c2cn(C(C)C)c3cnccc23)n1,–,inactive,inactive,–,7.42 µM (active),2.95 µM (active),4.68 µM (active),8.33 µM (active),10.9 µM (active),7.42 µM (active),5.25 µM (active),–
Cc1ccccc1C(=O)Nc1ccc(C(=O)N2CCCC(O)c3cc(Cl)ccc32)c(C)c1 (centres undefined),0.83%,inactive,inactive,88.6,inactive,inactive,inactive,inactive,–,–,inactive,–
CN1CCN(c2ccc(OC(F)(F)F)c(Nc3ncc4c(n3)-c3c(c(C(N)=O)nn3CCO)CC4)c2)CC1,85.7%,inactive,inactive,–,0.059 µM (active),–,0.118 µM (active),0.332 µM (active),–,0.186 µM (active),0.132 µM (active),–
CCS(=O)(=O)N1CCN(c2ccc(Nc3ncc(C(N)=O)c(NC4CC4)n3)cc2)CC1,25.7%,inactive,inactive,–,13.2 µM (active),–,0.372 µM (active),4.68 µM (active),–,4.17 µM (active),4.68 µM (active),0.417 µM (active)
Cc1cccc(Nc2nc(N[C@@H]3CCCC[C@H]3N)ncc2C(N)=O)c1,14.8%,inactive,inactive,–,16.6 µM (active),–,–,16.6 µM (active),–,29.5 µM (active),18.6 µM (active),2.63 µM (active)
CCC(=O)N[C@H]1CC[C@H](C(=O)N(C)c2ccc(-c3nc4ccccc4o3)cc2)C1,18%,inactive,inactive,98.9,18.6 µM (active),–,inactive,–,–,–,20.9 µM (active),–
CCCCc1ccc(NS(=O)(=O)c2ccc(C)c(C(=O)N3CCN(c4cccc(C)c4C)CC3)c2)cc1,-4.4%,inactive,inactive,94.4,inactive,inactive,inactive,–,–,–,inactive,–
CCS(=O)(=O)N1CCC([C@@H](C)n2c(C)c(C(=O)NCc3c(OC)cc(C)[nH]c3=O)c3ccccc32)CC1,7.16%,inactive,inactive,115,5.9 µM (active),inactive,inactive,inactive,–,–,inactive,–
O=C(c1cncc(Br)c1)N1CCC(N2CCCC2)CC1,-12.4% and 0.333%,inactive,inactive,113,inactive,inactive,inactive,inactive,–,–,inactive,–
Cc1ccc(C(=O)Nc2cccc(C(F)(F)F)c2)cc1-c1ccc2nc(NCCN3CCOCC3)ncc2c1,–,inactive,inactive,–,0.525 µM (active),0.0934 µM (active),3.32 µM (active),3.32 µM (active),26.9 µM (active),11.8 µM (active),2.63 µM (active),–
